The structures appear in SMILES notation. Calls of active or inactive are those of the source. The calls were made as follows: active = hit-call score of the fitted dose curve at least 0.9, where 1 is the maximum; inactive = score below 0.9. Peptide text beside a SMILES is read from it.

A short description of the test: ATG_ERE_CIS: Attagene CIS-FACTORIAL HepG2 Assay for Estrogen Response Element (ERE) (AID 2282940). The settings on record: HepG2 ERE cis-reporter, Attagene RNA transcript; actives raise or lower the signal. On the procedure: ATG_CIS is a cell-based, multiplexed-readout assay that uses HepG2, a human liver cell line, with measurements taken at 24 hours after chemical dosing in a 24-well plate.ATG_ERE_CIS is one of 52 assay component(s) measured or calculated from the ATG_CIS assay. It is designed to make measurements of mRNA induction, a form of inducible reporter, as detected with fluorescence intensity signals by Reverse transcription polymerase chain reaction (RT-PCR) and Capillary electrophoresis technology.Data from the assay component ATG_ERE_CIS was analyzed into 1 assay endpoint. This assay endpoint, ATG_ERE_CIS, was analyzed with bidirectional fitting relative to DMSO as the negative control and baseline of activity. Using a type of inducible reporter, measures of mRNA for gain or loss-of-signal activity can be used to understand the reporter gene at the transcription factor-level as they relate to the gene ESR1. Furthermore, this assay endpoint can be referred to as a primary readout, because this assay has produced multiple assay endpoints where this one serves a reporter gene function. To generalize the intended target to other relatable targets, this assay endpoint is annotated to the nuclear receptor intended target family, where the subfamily is steroidal.
Human liver HepG2 cells are transiently transfected with multiple reporter transcription units (MRTUs) in 6-well plates using FuGene 6 reagent (Roche; 3 ml FuGene/1 mg DNA). The MRTU constructs are regulated by a cis-regulating element (promoter). […] A major difference between the CIS and TRANS system is that in CIS activities of endogenous TFs are measured, whereas the TRANS assay evaluates changes in activities of exogenous, chimeric NR-Gal4 proteins. […] At the end of 24 hour incubation, total RNA was isolated using TriZol reagent (Invitrogen). The isolated RNA is then reverse-transcribed using oligo(dT) primer and Mo-MLV reverse transcriptase (Invitrogen) with DNAse I (Ambion) treatment for 30 min. The one-tenth of the produced cDNA was amplified by PCR using Taq DNA polymerase (Invitrogen) and two reporter sequence-specific primers. The PCR products were fluorescently labeled by primer extension with 6-arboxyfluorescein (6-FAM) 5'-labeled reporter sequence-specific primer (2 min at 95 C, 20 s at 68 C and 10 min at 72 C) and these products were digested with 5U of HpaI (New England Biolabs) for 2h at 37 C. The fragments were purified using Qiaquick PCR columns (Qiagen), analyzed on an ABI 3130xL genetic analyzer (Applied Biosystems) with peak positions identified by using a set of X-rhodamine (ROX)-labeled MapMarker1000 molecular weight standards (BioVentures). The raw capillary electrophoresis data was processed using Attagraph software (Attagene).
On to `CCCCC/C=C\C/C=C\CCCCCCCC(=O)O`, for which the compound was called inactive.
For the compound `CC(CC=O)CC(C)(C)C` (stereo not given), the compound was classed as inactive.
Same read-out and setting: to `CCCCOCCOC(=O)COc1ccc(Cl)cc1Cl` belongs “inactive”.
On the same count and under the same terms, to `Nc1ccnc(=O)[nH]1` belongs “inactive”; to `CC1OC(=O)C(C)OC1=O` (stereo not given), “inactive”.
For the compound `CCCCCCCCCCCCCC(=O)OC(C)C`, the call was inactive.
The same measure, in the same setting: the value for `N#Cc1ccc(C(c2ccc(C#N)cc2)n2cncn2)cc1` was “inactive”; that for `CC(C)C(=O)OCCc1ccccc1` was “inactive”; that for `CCc1cccc(CC)c1` was “inactive”.
On the same count and under the same terms, the value for `Cc1c(C(=O)c2c[nH]n(C)c2=O)ccc(S(C)(=O)=O)c1C1=NOCC1` was “inactive”; that for `CC(=O)CC(=O)Nc1ccccc1C` was “inactive”.
Broadly, the AC50 is the concentration giving half of the maximal activity seen. In the case of `COC(=O)[C@H](Cc1ccccc1)NC(=O)[C@@H](N)CC(=O)O` (H-Asp-Phe-OMe), the concentration at half-maximal activity (AC50) was 42.1 µM (active).
Take `O=C(O[C@@H]1Cc2c(O)cc(O)cc2O[C@@H]1c1cc(O)c(O)c(O)c1)c1cc(O)c(O)c(O)c1`: the compound was called inactive.
Same read-out and setting: the value for `CCc1occc(=O)c1O` was “inactive”; that for `CC(CC(C)C)=NO` was “inactive”.
Take `O=C(O)/C=C/c1ccccc1`: the AC50 is 42.5 µM (active).
For `c1ccc(Nc2cccc3ccccc23)cc1`, the half-maximal activity concentration (AC50) was 2.06 µM (active).
For the compound `COC(=O)c1ccc(C(=O)OC)c(C(=O)OC)c1`, the call was inactive.
The same measure, in the same setting: the value for `CCNc1nc(NC(C)(C)C)nc(OC)n1` was “inactive”; that for `CCCCOCCOCCOC(C)=O` was “inactive”.
Same read-out and setting: to `Nc1cccc(N)n1` belongs “inactive”.
For the compound `CC1=CC(C)C(C=O)CC1` (stereo not given), the AC50 was 27.2 µM (active).
As for `CCCCOC(=O)CCC(C)=O`, the result was inactive.
Same read-out and setting: to `O=C1CCCCCCCCCCC1` belongs “inactive”; to `CC(C=O)c1ccccc1` (stereo not given), “inactive”.
For `CCCC(CC)c1ccccc1` (stereo not given), the half-maximal activity concentration (AC50) was 45.1 µM (active).
Still for that read-out and setting: to `O=S(=O)(O)c1ccc(N=Nc2c(O)ccc3ccccc23)cc1` belongs 33.5 µM (active).
Turning to `CC(=O)OC/C=C(/C)CCC=C(C)C`, the compound was classed as inactive.
The same measure, in the same setting: to `CCCc1ccc(O)c(OC)c1` belongs “inactive”; to `O=C(Cl)c1ccc(C(=O)Cl)cc1`, “inactive”; to `O=C(Cl)c1c(Cl)c(Cl)c(C(=O)Cl)c(Cl)c1Cl`, “inactive”.
The same measure, in the same setting: the value for `CCOC(=O)C1=NN(c2ccc(Cl)cc2Cl)C(C)(C(=O)OCC)C1` (stereo not given) was “inactive”; that for `CC(C)(CO)C(O)C(=O)NCCCO` (stereo not given) was “inactive”.
`CC(=O)CCC1=C(C)CCCC1(C)C`: the AC50 is 29.8 µM (active).
Same read-out and setting: to `Oc1ccc(/C=C/c2cc(O)cc(O)c2)cc1` belongs 6.81 µM (active); to `CC(C)=CCCC(C)=CC#N`, 172 µM (active).
For `O=C1CCCN1C1CCCCC1`, the result was inactive.
Still for that read-out and setting: to `CC(C)(C)NC(=O)[C@H]1CC[C@H]2[C@@H]3CC[C@H]4NC(=O)C=C[C@]4(C)[C@H]3CC[C@]12C` belongs “inactive”; to `Clc1cc(Cl)c(Cl)c(Cl)c1Cl`, “inactive”.
On the same count and under the same terms, to `Clc1cccnc1` belongs “inactive”.

(Values after PubChem BioAssay (EPA / NIEHS).)
